Measured values: PubChem BioAssay (Tox21)
Inconclusive results are not listed. The source made the active and inactive calls. Unless noted, the call rests on the fitted dose curve; in most records, active means well fitted curve in the direction sought with a large enough effect in the repeat runs; inconclusive means weak or mixed curves; inactive means no such curve, though single readings can be large; an effect the other way counts as inactive or inconclusive.

Experiments:
[1] = molecular target: Luciferin 4-monooxygenase (Photinus pyralis) (UniProt P08659); test: qHTS assay to identify small molecule inhibitors of firefly luciferase (AID 1224835); further: nearly all actives have a fitted effect of over 25% in size
How it was run: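 Inhibition of purified Photinus luciferase is measured by luminescence. Substrate levels (D-luciferin, ATP) sit at their KM values. Each compound is tested in a concentration series.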

[2] = qHTS assay to identify small molecule agonists of the constitutive androstane receptor (CAR) signaling pathway - cell viability counter screen (AID 1224836); further: nearly all actives have a fitted effect of over 45% in size
How it was run: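 Compound titrations (15 concentrations) went onto HepG2-CYP2B6-hCAR cells 4 h after seeding, alongside PK11195 at a final 0.75 uM; a 23 h, 37 C/5% CO2 incubation preceded CellTiter-Fluor viability measurement.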

[3] = qHTS assay to identify small molecule antagonists of the constitutive androstane receptor (CAR) signaling pathway - cell viability counter screen (AID 1224837); further: nearly all actives have a fitted effect of over 45% in size
How it was run: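 HepG2 cells stably carrying hCAR and CYP2B6-2.2kb reporter, stimulated with 50 nM CITCO and compounds at 15 concentrations for 23 h at 37 C. Viability measured by CellTiter-Fluor fluorescence.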

[4] = molecular target: Nuclear receptor subfamily 1 group I member 3 (Homo sapiens) (UniProt Q14994); test: qHTS assay to identify small molecule antagonists of the constitutive androstane receptor (CAR) signaling pathway (AID 1224838); further: nearly all actives have a fitted effect of over 40% in size
How it was run: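 HepG2 cells stably carrying hCAR and a CYP2B6-2.2kb luciferase reporter, seeded 4 hrs before compound (15 concentrations). Stimulated with 50 nM CITCO for 24 hr at 37 C. ONE-Glo luminescence read after 30 min at room temperature.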

[5] = molecular target: Nuclear receptor subfamily 1 group I member 3 (Homo sapiens) (UniProt Q14994); test: qHTS assay to identify small molecule agonists of the constitutive androstane receptor (CAR) signaling pathway (AID 1224839); further: nearly all actives have a fitted effect of over 15% in size
How it was run: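 In this screen, CAR-driven CYP2B6 promoter activity is measured by luminescence in HepG2-CYP2B6-hCAR cells after 24 h with test compounds and 0.75 uM PK11195 (final concentration).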

[6] = qHTS assay to identify small molecule antagonists of the estrogen related receptor signaling pathway with the pleiotropic PPARgamma coactivator (PGC) from Tox21 10K library - cell viability counter screen (AID 1224840; active means well fitted cell-killing curve with a large enough effect in the repeat runs, not every such curve was filed as active; further: nearly all actives have a fitted effect of over 40% in size)
How it was run: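 PGC/ERR cells (2,000/well) plated 6 h, then compound-treated for 17.5 h at 37 C. Viability measured by CellTiter-Fluor fluorescence after 30 min at 37 C, multiplexed with the pathway assay.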

[7] = molecular target: Thyrotropin receptor (Homo sapiens) (UniProt P16473); test: qHTS assay to identify small molecule agonists of the thyroid stimulating hormone receptor (TSHR) signaling pathway (AID 1224843; calls by dose curve; further: nearly all actives have a fitted effect of over 45% in size)
How it was run: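 HEK293 cells stably bearing the thyrotropin receptor were plated at 800 cells/well and challenged with compound (30 min, RT). Accumulated cAMP was quantified via cAMP-d2 competing for cryptate-tagged antibody.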

[8] = qHTS assay to identify small molecule agonists of the hypoxia (HIF-1) signaling pathway - cell viability counter screen (AID 1224844; calls by dose curve; further: nearly all actives have a fitted effect of over 50% in size)
How it was run: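 HRE-bla ME-180 cells, 2,000/well in 0.5% dialyzed FBS medium, treated 17 h at 37C with compounds. Viability read in the same wells as the bla reporter, by CellTiter-Glo luminescence after 30 min at room temperature.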

[9] = qHTS assay to identify small molecule agonists of H2AX (AID 1224845; active means well fitted activation curve with a large enough effect in the signal ratio in the repeat runs, not every such curve was filed as active; the % refers to the signal ratio)
How it was run: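 Phospho-H2AX Ser139 measured by HTRF (ex 320 nm; em 665 and 620 nm) after 24 hr antibody incubation. Compounds, 15 concentrations, 0.76% DMSO, were applied to CHO-K1 cells for 3hr at 37C before lysis.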

[10] = qHTS assay to identify small molecule agonists of H2AX - cell viability counter screen (AID 1224847; calls by dose curve; further: top concentration of the series differs between compounds; nearly all actives have a fitted effect of over 30% in size)
How it was run: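 Read-out: CellTiter-Glo luminescence, 30 min RT. Cells: wild-type CHO-K1, 1000/well, 10% FBS, plated overnight at 37C. Treatment: 15 concentrations, 3 hr, 37C, 0.76% DMSO.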

[11] = qHTS RealTime-Glo MT Cell Viability Assay in HepG2 cells - 24 hour (AID 1224867); further: nearly all actives have a fitted effect of over 50% in size
How it was run: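 HepG2 cells (600/well) were dispensed with RealTime-Glo reagents, incubated 5 h at 37 °C, then treated with compounds in DMSO for up to 40 h. Nonlytic NanoLuc luminescence reflecting viable cells was read at each stated time point.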

[12] = qHTS RealTime-Glo MT Cell Viability Assay in HEK293 cells - 32 hour (AID 1224868); further: top concentration of the series differs between compounds; nearly all actives have a fitted effect of over 50% in size
How it was run: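 HEK293 cells seeded with NanoLuc/prosubstrate reagent, rested 5 h at 37 C, then dosed and kept at 37 C up to 40 h. Nonlytic real-time luminescence from viable cells read at 0, 8, 16, 24, 32 and 40 h.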

[13] = A CellTox Green Cytotoxicity Assay to monitor cytotoxicity in HEK293 cells - 0 hour (AID 1224869); further: nearly all actives have a fitted effect of over 50% in size
How it was run: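 HEK293 cells, 600/well, were preincubated 5 hours and then exposed to compounds at 37 C for up to 40 hours. A cell-impermeant cyanine dye staining dead-cell DNA was read by fluorescence at 0, 8, 16, 24, 32 and 40 h time points.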

[14] = qHTS RealTime-Glo MT Cell Viability Assay in HepG2 cells - 40 hour (AID 1224870); further: nearly all actives have a fitted effect of over 50% in size
How it was run: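 Real-time viability: cells seeded at 600 per well together with NanoLuc and cell-permeant prosubstrate, compounds added after 5 h incubation. Luminescence tracked at 0, 8, 16, 24, 32 and 40 h of exposure.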

[15] = qHTS assay to identify small molecule antagonists of the estrogen related receptor signaling pathway with the pleiotropic PPARgamma coactivator (PGC) from Tox21 10K library (AID 1224841; call rule not given here)
How it was run: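 PGC/ERR cell line, 2,000 cells/well, pre-incubated 6 hours at 37 C, then exposed to compounds for 18 hours at 37 C; luciferase read with One-Glo luminescence after 30 min at room temperature.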

[16] = qHTS assay to identify small molecule agonists of the estrogen related receptor signaling pathway with the pleiotropic PPARgamma coactivator (PGC) from Tox21 10K library (AID 1224842); further: nearly all actives have a fitted effect of over 15% in size
How it was run: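 Luminescence from One-Glo (30 min, room temperature) measured after PGC/ERR cells had 18 h at 37 C with pinned compound (23 nL in DMSO). Cells had been seeded at 2,000 per well and pre-incubated 6 h.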

[17] = qHTS assay to identify small molecule agonists of the hypoxia (HIF-1) signaling pathway (AID 1224846; active means well fitted activation curve with a large enough effect in the signal ratio in the repeat runs, not every such curve was filed as active; the % refers to the signal ratio)
How it was run: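 HRE-bla ME-180 beta-lactamase reporter cells in medium with 0.5% dialyzed FBS, pre-incubated 5 h then exposed to compounds 17 h at 37C, 5% CO2; reporter induction read with CCF4-AM FRET substrate.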

[18] = qHTS assay to identify small molecule antagonists of the estrogen related receptor (ERR) signaling pathway from Tox21 library (AID 1224848); further: nearly all actives have a fitted effect of over 50% in size
How it was run: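 Reading was by luminescence 30 min after ONE-Glo addition. Before that, ERR cells at 2,000 per well had rested 6 h at 37 C/5% CO2 and then received pin-tooled compounds in DMSO for 18 h at 37 C.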

[19] = qHTS assay to identify small molecule agonists of the estrogen related receptor (ERR) signaling pathway from Tox21 library (AID 1224849; calls by dose curve; further: nearly all actives have a fitted effect of over 15% in size); settings: ERR reporter cell line, ONE-Glo luciferase, 18 h; at 92.4 µM (top of the series) unless noted
How it was run: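 ERR reporter cells (NTP line) pre-incubated 6 hours at 37 C, then exposed to compounds for 18 hours at 37 C. ONE-Glo luciferase luminescence was read after 30 minutes at room temperature.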
On the % scale 0 is the no-effect control and ±100 the full control effect.

Thyrotropin receptor (Homo sapiens), sequence (P16473 whole entry, looked up): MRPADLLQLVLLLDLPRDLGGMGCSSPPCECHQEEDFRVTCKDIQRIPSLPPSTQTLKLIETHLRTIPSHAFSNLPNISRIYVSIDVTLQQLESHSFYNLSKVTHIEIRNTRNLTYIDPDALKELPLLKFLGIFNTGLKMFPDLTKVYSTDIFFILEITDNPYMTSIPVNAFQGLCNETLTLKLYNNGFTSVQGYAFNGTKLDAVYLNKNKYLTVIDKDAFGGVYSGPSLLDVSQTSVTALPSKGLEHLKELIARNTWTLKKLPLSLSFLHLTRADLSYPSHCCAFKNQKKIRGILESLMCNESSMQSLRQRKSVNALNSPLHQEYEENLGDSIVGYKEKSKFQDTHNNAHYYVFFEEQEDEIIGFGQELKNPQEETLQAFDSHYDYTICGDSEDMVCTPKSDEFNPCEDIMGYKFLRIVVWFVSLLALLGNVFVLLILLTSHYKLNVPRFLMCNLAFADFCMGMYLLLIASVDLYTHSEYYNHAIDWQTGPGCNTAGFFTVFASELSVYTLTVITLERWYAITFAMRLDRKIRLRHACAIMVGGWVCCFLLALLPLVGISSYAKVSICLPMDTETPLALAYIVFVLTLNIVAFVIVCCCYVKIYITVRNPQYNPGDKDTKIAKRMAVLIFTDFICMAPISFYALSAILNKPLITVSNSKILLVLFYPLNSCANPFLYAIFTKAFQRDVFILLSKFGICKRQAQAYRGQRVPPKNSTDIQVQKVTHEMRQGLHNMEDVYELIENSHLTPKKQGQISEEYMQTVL
Luciferin 4-monooxygenase (Photinus pyralis), sequence (P08659 whole entry, looked up): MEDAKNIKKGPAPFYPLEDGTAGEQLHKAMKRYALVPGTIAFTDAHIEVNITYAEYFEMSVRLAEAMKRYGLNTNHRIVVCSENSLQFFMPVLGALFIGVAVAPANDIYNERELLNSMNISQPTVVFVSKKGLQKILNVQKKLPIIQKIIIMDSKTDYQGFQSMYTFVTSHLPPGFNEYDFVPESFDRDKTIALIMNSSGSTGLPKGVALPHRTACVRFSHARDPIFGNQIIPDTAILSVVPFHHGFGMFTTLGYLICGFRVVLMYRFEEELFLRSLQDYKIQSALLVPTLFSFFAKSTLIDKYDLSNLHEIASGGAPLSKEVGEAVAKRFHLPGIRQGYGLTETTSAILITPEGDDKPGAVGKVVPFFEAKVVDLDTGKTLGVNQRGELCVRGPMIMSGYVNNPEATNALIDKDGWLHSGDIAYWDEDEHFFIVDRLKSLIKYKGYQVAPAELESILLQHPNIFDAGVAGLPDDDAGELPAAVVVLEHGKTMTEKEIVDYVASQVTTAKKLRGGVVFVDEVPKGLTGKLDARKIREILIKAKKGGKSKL
Nuclear receptor subfamily 1 group I member 3 (Homo sapiens), sequence (Q14994 whole entry, looked up): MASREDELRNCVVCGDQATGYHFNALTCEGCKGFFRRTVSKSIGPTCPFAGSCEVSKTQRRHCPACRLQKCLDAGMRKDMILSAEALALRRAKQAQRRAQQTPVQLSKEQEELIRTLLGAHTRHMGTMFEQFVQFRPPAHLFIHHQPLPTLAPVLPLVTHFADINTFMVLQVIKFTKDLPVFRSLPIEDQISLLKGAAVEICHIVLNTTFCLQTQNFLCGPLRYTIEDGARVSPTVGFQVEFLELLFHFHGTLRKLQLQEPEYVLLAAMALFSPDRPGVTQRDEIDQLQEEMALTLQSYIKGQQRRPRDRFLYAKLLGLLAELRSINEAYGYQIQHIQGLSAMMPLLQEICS

COc1ccccc1OCC(O)CN1CCN(CC(=O)Nc2c(C)cccc2C)CC1 (stereo unspecified)
inactive: Potency [1] | Potency [2] | Potency [3] | Potency [4] | Potency [5] | Potency [6] | Potency [7] | Potency [8] | outcome [9] | Potency [10] | Potency [11] | Potency [12] | Potency [13] | Potency [14]

CCCCCCCCCCCC
inactive: Potency [1] | Potency [2] | Potency [4] | Potency [6] | Potency [15] | outcome [16] | Potency [7] | Potency [8] | outcome [9] | outcome [17] | Potency [10] | Potency [18] | activity change, positive = activation [19] 11.3% | Potency [11] | Potency [12] | Potency [14]

CN(C)CCCNCCCN(C)C
inactive: Potency [1] | Potency [2] | Potency [4] | Potency [6] | Potency [15] | outcome [16] | Potency [7] | Potency [8] | outcome [9] | Potency [10] | Potency [18] | activity change, positive = activation [19] -4.23% | Potency [11] | Potency [12] | Potency [13]

O=C(CCCN1CCN(c2ccccn2)CC1)c1ccc(F)cc1
inactive: Potency [1] | Potency [2] | Potency [3] | Potency [4] | Potency [5] | Potency [6] | Potency [15] | outcome [16] | Potency [8] | outcome [9] | Potency [10] | Potency [18] | Potency [11] | Potency [13] | Potency [14]

Cc1sccc1Br
inactive: Potency [1] | Potency [2] | Potency [4] | Potency [15] | outcome [16] | Potency [7] | Potency [8] | outcome [9] | outcome [17] | Potency [10] | Potency [18] | activity change, positive = activation [19] -1.02% [at 42.5 µM] | Potency [11] | Potency [12] | Potency [13]

N=C(N)c1ccc2cc(OC(=O)c3ccc(N=C(N)N)cc3)ccc2c1
inactive: Potency [1] | Potency [2] | Potency [3] | Potency [4] | Potency [15] | outcome [16] | Potency [8] | outcome [9] | outcome [17] | Potency [10] | Potency [18] | activity change, positive = activation [19] 0.274% [at 42.5 µM] | Potency [11] | Potency [12] | Potency [13] | Potency [14]

Cc1ccc(Cl)cc1Cl
inactive: Potency [1] | Potency [2] | Potency [3] | Potency [4] | Potency [5] | Potency [15] | outcome [16] | Potency [8] | outcome [9] | Potency [10] | Potency [18] | activity change, positive = activation [19] -0.115% | Potency [11] | Potency [12] | Potency [14]
